Sampled rows, rich in hits. Any-hit rate of the full collection: about 2.1%.
PfHsp40 rescue: rescue of yeast from PfHsp40 toxicity, primary screen, S. cerevisiae, ATP luminescence; S. cerevisiae expressing PfHsp40, growth rescue; growth rescue, % at 12.5 µM; 0.68% of 340,000 active; AID 504582, 2011; in the data active = growth rescue above about 28%, passing the limit was not always enough;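 note: yeast W303a lacking pdr1 and pdr3 grown in galactose medium; growth measured after three days at 30 °C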
PrPC surface inh: inhibitors of human cell surface prion protein PrPC, primary screen, cell-based, TR-FRET; 0.43% of 370,000 active; TR-FRET read-out; inhibition, % at 13.8 µM; Major prion protein (Homo sapiens), P04156; in the data active = inhibition above about 24%
Sa RN4220 lethal: growth inhibition of S. aureus RN4220, primary screen, OD600. AID 1259311, 2017. 16 h. 0.33% of 330,000 active. inhibition, % (test concentration not listed); in the data active = inhibition above about 85%
PrP UTR inh: inhibition of PrP 5' UTR reporter expression | inhibition, % (concentration not given with the values) | 0.35% of 340,000 active | cell-based PrP 5' UTR mRNA reporter, plate reader; in the data active = inhibition above about 52%
ugtP null kill: growth inhibition of ugtP-null S. aureus, primary screen, RN4220 ugtP deletion, OD600. 16 h. 0.54% of 330,000 active. growth inhibition, % (concentration not given with the values); in the data active = growth inhibition above about 68%
CCHFV vOTU inh: CCHFV vOTU protease inhibitors, primary screen, biochemical, Pep-AMC substrate, fluorescence | AID 651958, 2012 | Crimean-Congo hemorrhagic fever virus L polyprotein viral ovarian tumor (vOTU) protease … | 0.55% of 370,000 active | inhibition, % at 11.5 µM; in the data active = inhibition above about 30%
PrPC TRFRET cf: confirmation of inhibitors of cell surface human prion protein, confirmation, cell-based, TR-FRET | inhibition, % at 13.8 µM | 65% of 1,500 active | cell surface PrPC level | shares compounds with PrPC surface inh; in the data active = inhibition above about 25%
LD9 tox: cytotoxicity in LD9 cells, cytotoxicity control for cell surface PrPc inhibitor project, cell-based, luminescence, high throughput. shares compounds with PrPC surface inh. luminescence viability. inhibition, % at 13.8 µM. 29% of 1,500 active. AID 743201, 2013; in the data active = inhibition above about 9.5%
Each line names hits and unclear results; the compound was inactive in the other large screens (follow-up assays come after a bar, where shown).

COc1cccc(NC(=O)Nc2cccn(Cc3ccccc3)c2=O)c1	none
O=S(=O)(Nc1ccc(Cc2ccncc2)cc1)c1ccc(Cl)cc1	PrPC surface inh 40 | PrPC TRFRET cf 38 | LD9 tox inactive
COc1ccc(CCNC(=O)CCc2cc(OC)c(OC)c(OC)c2)cc1	none
Cc1n[nH]c(=S)c2nn(-c3cccc(Cl)c3)c(C)c12	PrPC surface inh 36 (no result: PfHsp40 rescue, PrP UTR inh) | PrPC TRFRET cf 67 | LD9 tox inactive
Cc1n[nH]c(=S)c2nn(-c3ccccc3F)c(C)c12	PrPC surface inh 46 | PrPC TRFRET cf 68 | LD9 tox inactive
C=C(C)C(=O)Nc1cccc(C2=NOC3(C2)CC(C(N)=O)N(C(=O)CC(c2ccccc2)c2ccccc2)C3)c1 (stereo not drawn)	none (no result: PfHsp40 rescue, PrPC surface inh, PrP UTR inh, CCHFV vOTU inh)
O=C(NNc1ccccc1)C(=O)NNS(=O)(=O)c1ccc(CCCl)cc1	PrPC surface inh 27 | PrPC TRFRET cf inactive | LD9 tox inactive
COc1cc(C=NN2CCN(Cc3ccc(Cl)cc3)CC2)ccc1OC(C)=O	none (no result: PfHsp40 rescue, PrPC surface inh, PrP UTR inh, CCHFV vOTU inh)
CN(CC(=O)Nc1ccccc1C(F)(F)F)C(=O)c1cc(-c2cccs2)nn1-c1ccccc1	PrPC surface inh 25 (no result: PfHsp40 rescue) | PrPC TRFRET cf 49 | LD9 tox inactive
Cc1cc(C(=O)CSc2nc3ccccc3[nH]2)c(C)n1CC1CCCO1 (stereo not drawn)	PrPC surface inh 44 | PrPC TRFRET cf 34 | LD9 tox 38
CC1CCN(C(=O)C2CCC(CNc3c(N4CCCCC4)c(=O)c3=O)CC2)CC1 (stereo not drawn)	none
COc1cc2sc3cc(NCCCN4CCOCC4)ccc3c(=O)c2cc1OC	none
CC(=O)c1ccc(CCCCCCCCCC(=O)O)s1	PrPC surface inh 76 | PrPC TRFRET cf 68 | LD9 tox inactive
CC(=O)NCCn1c(C)cc2ccccc21	none
COc1ccc(N=Nc2ccc(O)c3ncccc23)cc1	none
CCOC(=O)c1sc(C)c2c1NC(C)(c1cccs1)NC2=O (stereo not drawn)	PrPC surface inh 36 | PrPC TRFRET cf 34 | LD9 tox inactive
Cn1cnc([N+](=O)[O-])c1S(=O)(=O)c1ccc(Cl)cc1	PrPC surface inh 37 | PrPC TRFRET cf inactive | LD9 tox 91
O=[N+]([O-])c1ccc(C[n+]2cccc3c4ccccc4ccc32)cc1	none
C[C@H]1COc2c3ccc(I)cc3nn21	PrPC surface inh 47 (no result: PfHsp40 rescue, Sa RN4220 lethal, PrP UTR inh, ugtP null kill) | PrPC TRFRET cf 70 | LD9 tox inactive
CSc1nncc(C(C)=NNc2ccccc2)n1	none (no result: PfHsp40 rescue, PrPC surface inh, PrP UTR inh, CCHFV vOTU inh)
O=S(=O)(Nc1cccnc1)c1ccc(Br)c2ccccc12	PrPC surface inh 36 | PrPC TRFRET cf 43 | LD9 tox inactive
COC(=O)CCCCCc1ccc(C(C)=O)s1	PrPC surface inh 63 | PrPC TRFRET cf 77 | LD9 tox inactive
CCCn1c(N)c(C(=O)CSc2nnc(N)s2)c(=O)[nH]c1=O	PrPC surface inh 42 | PrPC TRFRET cf 43 | LD9 tox inactive
CC(C)(C)c1ccc(OCCC(=O)Nc2cccc(S(=O)(=O)N3CCOCC3)c2)cc1	PrPC surface inh 25 | PrPC TRFRET cf inactive | LD9 tox inactive
Cc1cc(Br)c(OCc2ccc(C(=O)N/N=C/c3ccc[nH]3)cc2)c(Br)c1	PrPC surface inh 26 (no result: Sa RN4220 lethal, ugtP null kill) | PrPC TRFRET cf 52 | LD9 tox 65
O=C(CSc1ccc2ccccc2n1)c1ccc2c(c1)OCO2	none
CC(=NNC(=O)c1ccc(C(C)(C)C)cc1)c1cccnc1	none (no result: PfHsp40 rescue, PrPC surface inh, PrP UTR inh, CCHFV vOTU inh)
CN1CCSc2ccc(C(=O)NCc3ccccc3F)cc21	none
Cc1cc2ccccc2n1CCNC(=O)C(C)(C)C	PrPC surface inh 39 | PrPC TRFRET cf inactive | LD9 tox inactive
CC(C)(C)OC(=O)NCCCCC(NC(=O)c1nc[nH]c1C(=O)NCc1ccccc1)C(=O)OC(C)(C)C (stereo not drawn)	none (no result: PfHsp40 rescue, PrPC surface inh, PrP UTR inh, CCHFV vOTU inh)
COc1cc(C2Nc3ccccc3C(=O)N2c2ccc(Cl)cc2)c(Cl)cc1OCC(=O)O (stereo not drawn)	none
O=C(COc1ccc(F)cc1)Nc1nc(-c2ccccn2)cs1	none
C=CCCC(Cc1ccc(F)cc1)C(=O)OCC1CCCN1C(=O)C(CC=C)CC(=O)NCCO (stereo not drawn)	none (no result: PfHsp40 rescue, PrPC surface inh, PrP UTR inh, CCHFV vOTU inh)
CCOc1ccccc1C=NNC(=O)CNC(=O)c1ccc(S(=O)(=O)N2CCOCC2)cc1	none (no result: PfHsp40 rescue, PrPC surface inh, PrP UTR inh, CCHFV vOTU inh)
CC1CN(C(C)CO)C(=O)c2cccc(NC(=O)CCCCCC(=O)Nc3ccccc3N)c2OC1CN(C)Cc1ccncc1 (stereo not drawn)	none (no result: PfHsp40 rescue, PrPC surface inh, PrP UTR inh, CCHFV vOTU inh)
O=C(O)CCSc1ccc2ccccc2n1	PrPC surface inh 82 | PrPC TRFRET cf 89 | LD9 tox inactive
N#CC(=NNc1ccc(S(=O)(=O)N2CCCCC2)cc1)C(N)=S	none (no result: PfHsp40 rescue, PrPC surface inh, PrP UTR inh, CCHFV vOTU inh)
COc1cc(OC)c(NC(=S)Nc2cccc(C(C)=O)c2)cc1Cl	none
COc1ccc(C(=O)/C(C#N)=N/Nc2ccccc2[N+](=O)[O-])cc1	none (no result: Sa RN4220 lethal, ugtP null kill)
COc1cccc2sc3cc(NCc4ccc(C)o4)ccc3c(=O)c12	PrPC surface inh 37 (no result: Sa RN4220 lethal, ugtP null kill) | PrPC TRFRET cf 83 | LD9 tox inactive
CCCCN1C(=S)NCC1c1ccccc1 (stereo not drawn)	none (no result: PfHsp40 rescue, PrPC surface inh, PrP UTR inh, CCHFV vOTU inh)
CC(=O)Oc1ccc(-c2ccc(C(=O)Nc3cccc(S(=O)(=O)N4CCOCC4)c3)cc2)cc1	PrPC surface inh 25 | PrPC TRFRET cf inactive | LD9 tox inactive
CN1CCN(S(=O)(=O)c2cccc(C(=O)Nc3cc(C(N)=O)cc(C(N)=O)c3)c2)CC1	PrPC surface inh 30 | PrPC TRFRET cf 25 | LD9 tox inactive
CC1CCC(NC(=O)CNC(=O)Cc2cccc3ccccc23)CC1 (stereo not drawn)	PrPC surface inh 31 | PrPC TRFRET cf inactive | LD9 tox inactive
CCOC(=O)C1=C(CC)Nc2ccccc2N=C1NC(=O)c1cc(C)on1	none
CCOc1cc(C2Nc3ccccc3C(=O)N2c2ccccc2)c(Br)cc1OCC(=O)O (stereo not drawn)	PrPC surface inh 93 | PrPC TRFRET cf 63 | LD9 tox inactive
CCN1CC(=NS(=O)(=O)N=C2CN(CC)C(=O)N2CC)N(CC)C1=O	none (no result: PfHsp40 rescue, PrPC surface inh, PrP UTR inh, CCHFV vOTU inh)
CCOc1ccc(N2C(=O)CSC2=S)cc1	none
COc1ccccc1NS(=O)(=O)c1cccc(NC(=O)Nc2ccccc2)c1	none
COc1cc(C(=O)NC2CCCCN(Cc3cccc(C(F)(F)F)c3)C2=O)cc(OC)c1OC (stereo not drawn)	PrPC surface inh 49 (no result: PfHsp40 rescue, Sa RN4220 lethal, PrP UTR inh, ugtP null kill) | PrPC TRFRET cf inactive | LD9 tox inactive
CC(=NNS(=O)(=O)c1ccc(C)cc1)c1ccc(C)o1	none (no result: PfHsp40 rescue, PrPC surface inh, PrP UTR inh, CCHFV vOTU inh)
Cc1ccc2nc(NC(=S)NC(=O)c3ccco3)sc2c1	none
CCOCc1c(C(=O)Nc2ccc3nc(N4CCOCC4)sc3c2)oc2ccccc12	PfHsp40 rescue inconclusive, PrPC surface inh 33 | PrPC TRFRET cf inactive | LD9 tox inactive
COc1cc(CCCN2C(=S)NCC2CC2CCCCC2)cc(OC)c1OC (stereo not drawn)	none (no result: PfHsp40 rescue, PrPC surface inh, PrP UTR inh, CCHFV vOTU inh)
Cn1cnc([N+](=O)[O-])c1NC(C)(C)C	none
NC(=O)COC(=O)c1ccc(S(=O)(=O)N2CCCCCC2)cc1	none
